# Test results reported in PubChem BioAssay.
# Values joined by “and” are separate entries in the source; they are usually repeats but may differ in a detail not shown here. Equal entries are not always repeated. Results filed as inconclusive are left out. Active and inactive are the calls of the source. Rule as the data show it, unless noted: active = inhibition above about 80%; inactive = the rest.
# Tests used:
# [1] = viability loss in pontine glioma line – cell-based, SU-DIPG-XXV, MIPE5.0, CellTiter-Glo, qHTS, dose response (AID 1347065; cut-off not given, nearly all actives have AC50 up to about 26 µM;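 also: cells exposed to compound for 48 hours before ATP readout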); settings: CellTiter-Glo ATP luminescence
# [2] = SU-DIPG-VI glioma cell viability, MIPE4.0 library, CellTiter-Glo luminescence, qHTS (AID 1347066; cut-off not given, nearly all actives have AC50 up to about 30 µM;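 also: cells exposed to compound for 48 hours before readout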); settings: CellTiter-Glo ATP luminescence
# [3] = JHH-DIPG-1 glioma cell viability, MIPE5.0 library, CellTiter-Glo luminescence, qHTS (AID 1347067; cut-off not given, nearly all actives have AC50 up to about 26 µM;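 also: cells exposed to compound for 48 hours before readout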); settings: JHH-DIPG-1 glioma viability, CellTiter-Glo ATP luminescence
# [4] = SU-DIPG-XXV glioma cell viability, MIPE5.0 library, qHTS (AID 1347068; cut-off not given, nearly all actives have IC50 up to about 30 µM)
# [5] = phospholipid biosynthesis inhibitors in animal cells, primary screen, cell-based, LOPAC library, screen 4 (AID 1347384; call rule not given here); settings: phospholipid biosynthesis inhibition screen, at 10 µM
# [6] = survival rescue of mitochondrial mutant cells in low glucose, primary screen, MELAS cybrids, Rieske KO mouse fibroblasts, CellTiter-Glo (AID 1508586;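 active = mean z-score across replicates of 1.96 or higher in either the MELAS or the Rieske mutant cell line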;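 also: z relative to plate mean and SD of compound and empty wells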)
# [7] = biological target: NAD(+) hydrolase SARM1 (Homo sapiens) (UniProt Q6SZW1); assay: SARM1 TIR NADase inhibitors, cell lysate, NAD-Glo luminescence (AID 1508614;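 active = compound whose remaining NAD level is above about 45 nM, limit read from the data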;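 also: higher remaining NAD means stronger inhibition of SARM1 NADase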); settings: SAM-TIR HEK293T lysate NADase, at 1 µM, stronger effect = higher value
# Chain of NAD(+) hydrolase SARM1 (Homo sapiens) (Q6SZW1 whole entry, looked up, the tested form may be a part): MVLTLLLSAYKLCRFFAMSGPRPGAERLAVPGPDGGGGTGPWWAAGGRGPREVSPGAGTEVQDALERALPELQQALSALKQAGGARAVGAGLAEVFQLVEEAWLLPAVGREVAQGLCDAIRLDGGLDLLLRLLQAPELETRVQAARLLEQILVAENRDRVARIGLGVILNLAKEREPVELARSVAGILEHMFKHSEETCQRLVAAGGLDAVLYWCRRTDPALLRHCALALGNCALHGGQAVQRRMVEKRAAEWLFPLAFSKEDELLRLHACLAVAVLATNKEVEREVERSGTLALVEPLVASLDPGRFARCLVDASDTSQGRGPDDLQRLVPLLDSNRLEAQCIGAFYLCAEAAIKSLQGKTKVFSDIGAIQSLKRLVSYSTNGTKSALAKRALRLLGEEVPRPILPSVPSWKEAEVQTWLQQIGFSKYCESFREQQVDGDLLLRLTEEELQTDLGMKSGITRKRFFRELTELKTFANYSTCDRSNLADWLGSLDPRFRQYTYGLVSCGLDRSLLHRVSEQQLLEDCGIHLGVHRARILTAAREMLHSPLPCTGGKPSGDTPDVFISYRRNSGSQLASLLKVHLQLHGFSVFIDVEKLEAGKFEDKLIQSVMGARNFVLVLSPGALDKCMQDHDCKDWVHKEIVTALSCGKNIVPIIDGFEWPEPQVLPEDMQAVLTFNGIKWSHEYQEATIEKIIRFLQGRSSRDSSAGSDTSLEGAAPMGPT
# [8] = biological target: Mitogen-activated protein kinase 7 (Homo sapiens) (UniProt Q13164); assay: ERK5 transactivation activators in reporter cells, primary screen, cell-based, HTS (AID 1508626;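 active = luciferase signal above three times the same-plate solvent-only control wells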;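 also: luciferase driven by Gal4-ERK5 fusion binding five Gal4 sites before minimal TATA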); settings: HeLa Gal4-ERK5 transactivation, 18 h, at 5 µM, stronger effect = higher value
# Chain of Mitogen-activated protein kinase 7 (Homo sapiens) (Q13164 whole entry, looked up, the tested form may be a part): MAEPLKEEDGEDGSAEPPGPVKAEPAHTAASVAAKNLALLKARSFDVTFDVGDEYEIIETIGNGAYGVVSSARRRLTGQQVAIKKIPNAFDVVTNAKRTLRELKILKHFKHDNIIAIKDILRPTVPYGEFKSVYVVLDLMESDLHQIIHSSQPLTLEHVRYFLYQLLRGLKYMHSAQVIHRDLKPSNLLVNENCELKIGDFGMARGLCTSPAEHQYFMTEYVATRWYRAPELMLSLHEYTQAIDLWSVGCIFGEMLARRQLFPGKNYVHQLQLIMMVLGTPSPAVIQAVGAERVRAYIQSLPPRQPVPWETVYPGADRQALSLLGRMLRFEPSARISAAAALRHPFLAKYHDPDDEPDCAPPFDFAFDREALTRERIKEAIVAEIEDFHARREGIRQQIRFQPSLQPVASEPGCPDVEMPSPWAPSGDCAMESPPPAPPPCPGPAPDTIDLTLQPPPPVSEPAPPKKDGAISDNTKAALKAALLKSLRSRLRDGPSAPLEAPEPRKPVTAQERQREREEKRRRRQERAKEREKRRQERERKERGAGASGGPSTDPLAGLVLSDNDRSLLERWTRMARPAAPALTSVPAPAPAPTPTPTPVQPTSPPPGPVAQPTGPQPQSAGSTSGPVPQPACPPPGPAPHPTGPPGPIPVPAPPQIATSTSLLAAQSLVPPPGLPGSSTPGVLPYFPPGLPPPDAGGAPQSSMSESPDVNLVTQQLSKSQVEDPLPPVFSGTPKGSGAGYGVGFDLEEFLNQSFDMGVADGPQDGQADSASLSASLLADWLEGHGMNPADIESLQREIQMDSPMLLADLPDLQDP
# [9] = viability rescue of complex I mutant cybrids, primary screen, cell-based, galactose medium, ATP luminescence (AID 1645843;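 active = z-score of at least 1.8 in each of two replicates, scored against plate mean and spread of sample wells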;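 also: positive z means more ATP and so rescue of galactose-driven cybrid death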); settings: complex I mutant cybrid cells, 72 h, stronger effect = higher value
# [10] = LFS_MB_P medulloblastoma growth inhibition, cell-based, chromothripsis tumors, cisplatin or BGB combos (AID 1671449); settings: LFS_MB_P medulloblastoma cells;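 also: cells exposed for 96 hours; 0% = vehicle DMSO and 100% = killing by high DMSO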
# [11] = HDN33 neuroblastoma growth inhibition, cell-based, chromothripsis tumors, cisplatin or BGB combos (AID 1671450); settings: HDN33 neuroblastoma cells, stronger effect = higher value;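 also: cells exposed to compound for four days; 0% = vehicle DMSO and 100% = cell killing by high DMSO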
# [12] = ICB984 medulloblastoma cell growth inhibition, synergistic combos for chromothripsis tumors, cisplatin or BGB combos (AID 1671451; call rule not given here;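 also: cells exposed for 96 hours before readout; 0% = vehicle DMSO and 100% = killing by high DMSO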); settings: ICB984 medulloblastoma cells, drug combinations, stronger effect = higher value
# [13] = LFS_MB_1R medulloblastoma cell growth inhibition, synergistic combos for chromothripsis tumors, cisplatin or BGB combos (AID 1671452); settings: LFS_MB_1R medulloblastoma cells, stronger effect = higher value;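 also: cells exposed for 96 hours before readout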
# [14] = HTB85 osteosarcoma cell growth inhibition, synergistic combos for chromothripsis tumors, BGB or cisplatin IC20 combos (AID 1671453); settings: HTB85 osteosarcoma cells, drug combinations, stronger effect = higher value;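 also: cells exposed for 96 hours before readout; 0% = vehicle DMSO and 100% = high DMSO killing control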
# [15] = CRL2098 osteosarcoma cell growth inhibition, synergistic combos for chromothripsis tumors, BGB or cisplatin IC20 combos (AID 1671454); settings: CRL2098 osteosarcoma cells, drug combinations, stronger effect = higher value;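 also: cells exposed for 96 h before readout; 0% = vehicle DMSO and 100% = killing by high DMSO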
# [16] = HD-MB03 medulloblastoma cell growth inhibition, synergistic combos for chromothripsis tumors, BGB or cisplatin IC20 combos (AID 1671455; in the data active = inhibition above about 83%;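 also: 0% = vehicle DMSO and 100% = high DMSO as cytotoxic control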); settings: HD-MB03 medulloblastoma cells, stronger effect = higher value
# [17] = MELAS cybrid survival, CellTiter-Glo 48 h, stronger effect = higher value
# [18] = Rieske KO mouse fibroblast survival, CellTiter-Glo 72 h
# [19] = at 0.5 µM, stronger effect = higher value
# [20] = measured here: combination with BGB IC20, at 0.005 µM
# [21] = measured here: combination with BGB IC40, at 0.005 µM
# [22] = measured here: combination with BGB IC40, at 0.05 µM
# [23] = measured here: combination with cisplatin, at 0.5 µM, stronger effect = higher value
# [24] = measured here: combination with cisplatin, at 5 µM, stronger effect = higher value
# [25] = measured here: with BGB IC20 combination, at 0.5 µM
# [26] = measured here: with cisplatin IC20 combination, at 0.5 µM
# [27] = measured here: 5 uM single agent, at 5 µM
# [28] = measured here: combination with cisplatin, at 0.5 µM
# [29] = measured here: combination with cisplatin, at 5 µM
# [30] = measured here: with BGB IC20, at 0.5 µM
# [31] = measured here: with BGB IC20, at 5 µM
# [32] = measured here: with cisplatin IC20, at 0.5 µM
# [33] = measured here: with cisplatin IC20, at 5 µM
# [34] = measured here: combination with BGB at IC20, at 0.5 µM
# [35] = measured here: combination with cisplatin at IC20, at 0.5 µM
# [36] = measured here: combo with BGB at IC20, at 0.5 µM
# [37] = measured here: combo with cisplatin at IC20, at 0.5 µM
smiles,measurement,setting,value
CCn1cc(C(=O)O)c(=O)c2cc(F)c(N3CCNC(C)C3)c(F)c21 (configuration not stated),outcome,[1],inactive
same,outcome,[2],inactive
same,outcome,[3],inactive
same,outcome,[4],inactive
same,outcome,[5],inactive
same,z-score,[6]; [17],-0.544 (inactive) and -0.435 (inactive)
same,z-score,[6]; [18],0.167 and 0.141
same,remaining NAD,[7],10 nM (inactive)
same,luciferase signal,[8],36 AU (inactive)
same,z-score,[9],0.475 (inactive) and -0.065 (inactive)
same,inhibition,[10]; [19],-15.3% (inactive) and -10.6% (inactive)
same,inhibition,[10]; [20],-5.89% and -31.7%
same,inhibition,[10]; [21],-27.7% and -17%
same,inhibition,[10]; [22],-32.7% and -10.2%
same,inhibition,[10]; [23],-27.9% and -16%
same,inhibition,[10]; [24],-19.1% and -19.2%
same,inhibition,"[11]; BGB combo, at 5 µM",-42.8% and -11.5%
same,inhibition,[11]; at 0.5 µM,-39.6% (inactive) and -19.9% (inactive)
same,inhibition,"[11]; cisplatin combo, at 5 µM",-22.1% and -6.52%
same,inhibition,[11]; [25],-33.5% and -33.9%
same,inhibition,[11]; [26],-40.2% and -6.39%
same,inhibition,"[11]; single agent, at 5 µM",-51.7% and -21.7%
same,inhibition,"[12]; BGB IC20 combo, at 0.005 µM",-2.68% and 6.83%
same,inhibition,"[12]; BGB IC40 combo, at 0.005 µM",-5.47% and -12.9%
same,inhibition,"[12]; BGB IC40 combo, at 0.05 µM",-30.9% and -16.1%
same,inhibition,[12]; at 0.5 µM,-32.8% (inactive) and -22.8% (inactive)
same,inhibition,"[12]; cisplatin combo, at 0.05 µM",-34.5% and -19.4%
same,inhibition,"[12]; cisplatin combo, at 0.5 µM",-41.4% and -25.5%
same,inhibition,"[12]; cisplatin combo, at 5 µM",-38.8% and -8.31%
same,inhibition,[12]; [27],-28.6% and -13.7%
same,inhibition,[13]; at 0.5 µM,-35.3% (inactive) and -9.61% (inactive)
same,inhibition,[13]; [22],-24.9% and -19.8%
same,inhibition,[13]; [28],-39.3% and -32.8%
same,inhibition,[13]; [29],-53.1% and -17.8%
same,inhibition,[14]; at 0.5 µM,-42.2% (inactive) and 22% (inactive)
same,inhibition,[14]; [30],-50.9% and 58.5%
same,inhibition,[14]; [31],-41.8% and 56%
same,inhibition,[14]; [32],-43.1% and 12.8%
same,inhibition,[14]; [33],-15.2% and -22.2%
same,inhibition,"[14]; single agent, at 5 µM",-37.9% and -11.7%
same,inhibition,[15]; at 0.5 µM,-101% (inactive) and -12.1% (inactive)
same,inhibition,[15]; [34],-94% and -48.1%
same,inhibition,[15]; [35],-123% and -10.4%
same,inhibition,[16]; at 0.5 µM,-11.4% (inactive) and -9.63% (inactive)
same,inhibition,[16]; [36],-10.9% and -2.68%
same,inhibition,[16]; [37],-12.2% and -16.4%
Nc1nc2c(ncn2COC(CO)CO)c(=O)[nH]1,outcome,[1],inactive
same,outcome,[2],inactive
same,outcome,[3],inactive
same,outcome,[4],inactive
same,outcome,[5],inactive
same,remaining NAD,[7],10 nM (inactive)
same,inhibition,[10]; [19],-14.4% (inactive)
same,inhibition,[10]; [20],-4.12%
same,inhibition,[10]; [21],-22.8%
same,inhibition,[10]; [22],1.72%
same,inhibition,[10]; [23],-35.5%
same,inhibition,[10]; [24],126%
same,inhibition,"[11]; BGB combo, at 5 µM",30.5%
same,inhibition,[11]; at 0.5 µM,-5.69% (inactive)
same,inhibition,"[11]; cisplatin combo, at 5 µM",55%
same,inhibition,[11]; [25],-10.7%
same,inhibition,[11]; [26],0.325%
same,inhibition,"[11]; single agent, at 5 µM",66%
same,inhibition,"[12]; BGB IC20 combo, at 0.005 µM",-34.3%
same,inhibition,"[12]; BGB IC40 combo, at 0.005 µM",-7.26%
same,inhibition,"[12]; BGB IC40 combo, at 0.05 µM",96.7%
same,inhibition,[12]; at 0.5 µM,-23.8% (inactive)
same,inhibition,"[12]; cisplatin combo, at 0.05 µM",96.7%
same,inhibition,"[12]; cisplatin combo, at 0.5 µM",-39.7%
same,inhibition,"[12]; cisplatin combo, at 5 µM",-4.59%
same,inhibition,[12]; [27],-6.09%
same,inhibition,[13]; at 0.5 µM,26.9% (inactive)
same,inhibition,[13]; [22],-58.1%
same,inhibition,[13]; [28],61.8%
same,inhibition,[13]; [29],106%
same,inhibition,[14]; at 0.5 µM,-13.4% (inactive)
same,inhibition,[14]; [30],-37.4%
same,inhibition,[14]; [31],32.5%
same,inhibition,[14]; [32],-11.6%
same,inhibition,[14]; [33],68.7%
same,inhibition,"[14]; single agent, at 5 µM",71%
same,inhibition,[15]; at 0.5 µM,2.15% (inactive)
same,inhibition,[15]; [34],2.66%
same,inhibition,[15]; [35],0.146%
same,inhibition,[16]; at 0.5 µM,-7.18% (inactive)
same,inhibition,[16]; [36],-5.76%
same,inhibition,[16]; [37],-11.1%
NC(CO)C(=O)NNCc1ccc(O)c(O)c1O (configuration not stated),outcome,[1],inactive
same,outcome,[2],inactive
same,outcome,[3],inactive
same,outcome,[4],inactive
same,outcome,[5],inactive
same,z-score,[6]; [17],-0.395 (inactive) and 0.597 (inactive) and -0.0244 (inactive)
same,z-score,[6]; [18],0.352 and -0.231 and -1.37
same,remaining NAD,[7],10 nM (inactive)
same,luciferase signal,[8],132 AU (inactive)
same,z-score,[9],-1.5 (inactive) and -0.255 (inactive)
Nc1[nH]c(=O)ncc1F,outcome,[1],inactive
same,outcome,[2],inactive
same,outcome,[3],inactive
same,outcome,[4],inactive
same,z-score,[6]; [17],-0.163 (inactive) and 0.671 (inactive)
same,z-score,[6]; [18],0.841 and -0.221
same,remaining NAD,[7],10 nM (inactive)
same,z-score,[9],0.61 (inactive)
same,inhibition,[10]; [19],35.6% (inactive)
same,inhibition,[10]; [20],-27.5%
same,inhibition,[10]; [21],-28.3%
same,inhibition,[10]; [22],-22%
same,inhibition,[10]; [23],56.8%
same,inhibition,[10]; [24],-29.9%
same,inhibition,"[11]; BGB combo, at 5 µM",-19.9%
same,inhibition,[11]; at 0.5 µM,-18.6% (inactive)
same,inhibition,"[11]; cisplatin combo, at 5 µM",-41.9%
same,inhibition,[11]; [25],-4.48%
same,inhibition,[11]; [26],-14.6%
same,inhibition,"[11]; single agent, at 5 µM",9.06%
same,inhibition,"[12]; BGB IC20 combo, at 0.005 µM",-28.5%
same,inhibition,"[12]; BGB IC40 combo, at 0.005 µM",-43.6%
same,inhibition,"[12]; BGB IC40 combo, at 0.05 µM",-8.87%
same,inhibition,[12]; at 0.5 µM,-40.6% (inactive)
same,inhibition,"[12]; cisplatin combo, at 0.05 µM",-8.87%
same,inhibition,"[12]; cisplatin combo, at 0.5 µM",-57.1%
same,inhibition,"[12]; cisplatin combo, at 5 µM",-45.6%
same,inhibition,[12]; [27],-3.48%
same,inhibition,[13]; at 0.5 µM,-37.2% (inactive)
same,inhibition,[13]; [22],-0.509%
same,inhibition,[13]; [28],-34.6%
same,inhibition,[13]; [29],-0.132%
same,inhibition,[14]; at 0.5 µM,-19.7% (inactive)
same,inhibition,[14]; [30],-43%
same,inhibition,[14]; [31],-34%
same,inhibition,[14]; [32],-6.71%
same,inhibition,[14]; [33],-6.3%
same,inhibition,"[14]; single agent, at 5 µM",-19.7%
same,inhibition,[15]; at 0.5 µM,-73.3% (inactive)
same,inhibition,[15]; [34],-56.9%
same,inhibition,[15]; [35],-90.3%
same,inhibition,[16]; at 0.5 µM,5.78% (inactive)
same,inhibition,[16]; [36],2.74%
same,inhibition,[16]; [37],10.4%
